Assay results as given in PubChem BioAssay AID686978 (National Center for Advancing Translational Sciences (NCATS), 2013).
Where “and” joins values, the source holds several entries; their conditions need not be identical. Identical values can stand only once. About 64,000 (15%) of roughly 420,000 compounds were called active. Another 27% or so got no clear call; they are omitted. The call rests on the fitted dose curve; in most records, active means well fitted inhibition curve with a large enough effect; inconclusive means small, poorly fitted or top-dose-only effect; inactive means flat fitted curve, though single readings scatter. Only a sample is shown. A call without a number means that no potency is given here. Some compounds were tested as several samples or in several runs, with calls that do not always agree.

Assay: qHTS for Inhibitors of human tyrosyl-DNA phosphodiesterase 1 (TDP1): qHTS in cells in absence of CPT; further: nearly all actives have a fitted effect of over 55% in size
Conditions: DT40 Tdp1-/- hTDP1 cells, no CPT, ATP luminescence, 48 h; activity change, negative = growth inhibition: at 46.2 µM (top of the series)
Procedure, shortened: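 Camptothecin absent (DMSO only). Human TDP1-complemented DT40 knockout cells, 400 cells/well, 37 °C for minimum 48 hr; ATP measured via CellTiter-Glo, 30 min dark incubation, luminescence.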
Potency means the concentration at half of the fitted maximal effect.

| SMILES | Potency |
| --- | --- |
| CC(C)CC(=O)Nc1nnc(S(=O)(=O)N(C)c2ccc(Cl)cc2)s1 | inactive and 326 nM (active) |
| CCc1ccc(NC(=O)NC(C)c2ccc3c(c2)OCO3)cc1 (stereo unspecified) | inactive |
| Cc1cccc(CC(=O)Nc2c3c(nn2-c2cccc(Cl)c2)CS(=O)C3)c1 (stereo unspecified) | inactive |
| Cc1onc(-c2ccccc2)c1-c1nnc(COC(=O)c2ccc(N(C)C)cc2)o1 | 20.6 µM (active) |
| CCOC(=O)c1ccc(Nc2cc(C)nc3nc(C)nn23)cc1 | inactive |
| COCCCNC(=O)Cn1cc(C(=O)C2CC2)c2ccccc21 | inactive |
| O=C(c1cc(-c2ccc(O)cc2)on1)N1CCOCC1 | inactive |
| CC(C)(C)c1ccc(C(=O)NCCC(=O)NCc2ccco2)cc1 | inactive |
| COc1cccc(-c2cc3nc(NCc4ccccc4OC)n(C)c(=O)c3s2)c1 | 20.6 µM (active) |
| COc1ccc(CC(=O)NCc2nnc(SCC(=O)Nc3ncc(C)s3)n2C)cc1 | 16.4 µM (active) |
| Cc1cc(Nc2ccc(Br)cc2F)n2ncnc2n1 | inactive |
| CCOC(=O)c1c(NC(=O)c2cc(-c3ccc(Cl)cc3)on2)sc2c1CCCC2 | inactive |
| COc1cccc(/C=N/Nc2cc(C)nc(-c3ccccc3O)n2)c1O | 8.2 µM (active) |
| COC(=O)C1=C(C)NC(=O)/C1=C/c1ccc(CNS(=O)(=O)c2ccc(C)cc2)o1 | inactive |
| CCOC(=O)c1cc(C(C)C)sc1NC(=O)COC(=O)c1nccnc1N | inactive |
| CCCn1nc2cc(C(=O)NCc3ccccc3)ccc2c1OCC | inactive |
| CCSc1nnc(NC(=O)c2ccc(C)cc2)s1 | inactive |
| O=C(N/N=C/c1ccc(OCC2COCCO2)cc1)c1ccc(Br)cc1 (stereo unspecified) | 18.4 µM (active) |
| Cc1cc(S(=O)(=O)N2CCOCC2)ccc1OCC(=O)Nc1cccc(C(F)(F)F)c1 | inactive |
| COc1ccc(/C=C/C(=O)OCC(=O)N2CCN(S(=O)(=O)c3ccc(C)cc3C)CC2)cc1OC | 20.6 µM (active) |
| O=C(Nc1ccccc1)c1ccc2nsnc2c1 | inactive |
| CCC(=O)NCCc1nc2ccccc2n1CC | inactive |

| SMILES | Potency |
| --- | --- |
| C=CCN1C=C(C(=O)c2ccccc2)C(=O)CC1 | inactive |
| O=C(CSc1cccc[n+]1[O-])c1ccc(Cl)cc1 | 5.17 µM (active) |
| Cc1ccnc(N2CCCC(C(=O)NC3CC3)C2)n1 (stereo unspecified) | inactive |
| CSc1ccc(S(=O)(=O)N2CCC(C(=O)NCc3ccncc3)CC2)cc1 | inactive |
| O=C(C1=C(O)C(=O)N(c2ncccn2)C1c1cccs1)c1ccco1 (stereo unspecified) | inactive |
| CCCC(C)NC(=O)C1CCN(C(=O)C2CC(=O)N(c3ccc(C)cc3)C2)CC1 (stereo unspecified) | inactive |
| CCOC(=O)c1c(NC(=O)C2(C)Cc3ccccc3C(=O)O2)sc2c1CCCC2 (stereo unspecified) | 16.4 µM (active) |
| Cc1ccccc1C1=N/C(=C/c2cccnc2)C(=O)O1 | inactive |
| O=C(NCCCNC(=O)c1ccccc1Cl)c1cnccn1 | inactive |
| Cc1cc(C(=O)Nc2c(C)nn(Cc3ccccc3)c2C)on1 | inactive |
| Cc1nccn1CCC1CCCCN1C(=O)CCc1nnc(-c2ccsc2)o1 (stereo unspecified) | inactive |
| COc1ccc(CN2CCC(c3nc4ccc(Cl)cc4[nH]3)CC2)cc1 | 20.6 µM (active) |
| O=C(Nc1ccc(C(=O)O)cc1)/C(=C/c1ccc([N+](=O)[O-])cc1)NC(=O)c1ccccc1 | inactive |
| CC(C)c1nc2cc(C(=O)NC(C)c3cnn(C)c3)ccc2o1 (stereo unspecified) | inactive |
| Cc1ccc(-n2nc3c(c2NC(=O)c2ccc4c(c2)OCO4)CSC3)c(C)c1 | inactive |
| Cc1cc(C(=O)NNC(=O)CCC2CCCCC2)c(C)o1 | inactive |
| Cc1nc2cc3c(cc2s1)OCO3 | inactive |
| COc1cc(/C=C2\CCCc3c2nc2ccccc2c3C(=O)O)cc(Cl)c1O | inactive |
| COc1ccc(OC)c(-n2c(-c3ccn[nH]3)n[nH]c2=S)c1 | inactive |
| Cc1ccc(N(C(=O)CNC(=O)c2ccco2)C(C(=O)NC2CCCC2)c2ccncc2)cc1 (stereo unspecified) | inactive |
| COC(=O)C1=NN(c2ccccc2)C2C(=O)N(c3ccccc3OC)C(=O)C12 (stereo unspecified) | inactive |
| CC(=O)Nc1ccc(-c2ccnc3c2CC(C(=O)NC(C)C)O3)cc1 (stereo unspecified) | inactive |

| SMILES | Potency |
| --- | --- |
| CCC1(C(=O)c2ccccc2)C(c2cccc([N+](=O)[O-])c2)C1(C(=O)OC)C(=O)OC (stereo unspecified) | 13 µM (active) |
| CSc1nnc(C2CCCN(CC(=O)Nc3ccccc3N3CCOCC3)C2)n1C(C)C (stereo unspecified) | inactive |
| CC1CCCN(C(=O)Cn2c(=O)oc3cc(S(=O)(=O)N4CCCCC4C)ccc32)C1 (stereo unspecified) | inactive |
| CCOc1ccccc1/C=N/NC(=O)CNC(=O)COc1ccccc1 | inactive |
| COc1cc2ccccc2cc1C(=O)N(CCN(C)C)c1nc2c(F)cccc2s1 | inactive |
| Cc1cc(C(=O)COc2ccccc2Cl)c(C)n1C1CC1 | 6.51 µM (active) |
| COc1ccc(C(=O)Nc2cccc(NC(=O)c3ccc(OC)cc3OC)n2)c(OC)c1 | 2.59 µM (active) |
| COc1ccccc1/C=N/Nc1nc(C)c(C(C)=O)s1 | inactive |
| OCCCC1CCCCN1Cc1nc(Cc2ccccc2Cl)no1 (stereo unspecified) | inactive |
| CCc1ccc(CCC(=O)Nc2ccc(S(N)(=O)=O)cc2)o1 | inactive |
| COc1ccc(CNc2nc(NCc3ccc(OC)cc3)c3ncn(C4CCCC4)c3n2)cc1 | 2.31 µM (active) |
| COc1cccc(CNC(=O)C2CC(=O)N(C3CCCCCCC3)C2)c1 (stereo unspecified) | inactive |
| COC(=O)NNC(=O)C1CCC(C)CC1 (stereo unspecified) | inactive |
| CC(=O)NN=C(C)c1ccc(NC(=O)C2CC2)cc1 | inactive |
| CC(=O)c1ccc(NC(=O)CCc2nnc3ccc(NCc4ccco4)nn23)cc1 | inactive |
| COc1ccccc1NC(=O)CSc1nnc(Cn2nnc(-c3ccccc3)n2)n1-c1ccccc1 | 20.6 µM (active) |
| CC(C)(C)c1ccc(/C=C2\Oc3c(ccc(O)c3CN3CCN(CCO)CC3)C2=O)cc1 | inactive |
| COc1ccc(-c2cn[nH]c2-c2ccc(OC)cc2)cc1 | inactive |
| CCn1c(CNC(=O)c2ccccc2)nnc1SCC(=O)N1CCN(c2ccccc2)CC1 | inactive |
| COc1ccc(-c2cc(C(F)(F)F)nc(NCc3cccnc3)n2)cc1 | inactive |
| Cc1cc(=O)n2nc(N3CCCC(C(=O)NCCC4=CCCCC4)C3)sc2n1 (stereo unspecified) | inactive |
| O=S(O)CNc1ccc(S(=O)(=O)c2ccc(NCS(=O)O)cc2)cc1 | inactive |

| SMILES | Potency |
| --- | --- |
| O=C(NCC(=O)N(c1ccccc1)C(C(=O)NCC1CCCO1)c1ccccc1)c1cccs1 (stereo unspecified) | inactive |
| Cc1csc(=O)n1CCC(=O)OCC(=O)NNC(=O)c1ccc(Br)cc1 | inactive |
| CC(C)Oc1ccc(S(=O)(=O)N2CCOCC2)cc1NC(=O)C1CCCC1 | inactive |
| COC(=O)C(C)NC(=O)COc1ccc2ccccc2c1 (stereo unspecified) | inactive |
| COCC(C)NC(=O)CSc1nc2nn(-c3ccccc3)c(=O)c-2c2n1CCCCC2 (stereo unspecified) | inactive |
| CCCCNC(=O)CSc1nc2n[nH]c(C)c2c(=N)n1-c1cccc(Cl)c1C | 20.6 µM (active) and 9.2 µM (active) |
| CC1CCc2sc(C(=O)N/N=C/C3CCCCC3)cc2C1 (stereo unspecified) | inactive |
| O=C(COC(=O)C1CC2CCCC(C1)C2=O)NC(=O)c1ccccc1 (stereo unspecified) | inactive |
| CCN1CCN(C(=O)CN(C)S(=O)(=O)c2ccc3ccccc3c2)CC1 | inactive |
| CCn1c2ccccc2c2nnc(N3CCN(c4cc(C)ccc4C)CC3)nc21 | inactive |
| O=C1c2ccccc2-c2ccccc2NC1O (stereo unspecified) | inactive |
| CN(C)S(=O)(=O)c1ccc(N/C=C(\[N+](=O)[O-])S(=O)(=O)c2ccccc2)cc1 | inactive |
| CC1(C(=O)OCC(=O)Nc2ncc(Cl)cc2Cl)CC1(Cl)Cl (stereo unspecified) | inactive |
| CCCCn1c(N)c(N(CC(C)C)C(=O)c2cccc(S(=O)(=O)N3CCN(C(C)=O)CC3)c2)c(=O)[nH]c1=O | inactive |
| Cc1cc(N2CCN(C)CC2)nc2ccc(NC(=S)N3CCOCC3)cc12 | inactive |
| O=C1CCCC(O)=C1C=NCCc1ccccc1 | inactive |
| CCOc1ccccc1N1C(=O)CC(Sc2nccc(C)n2)C1=O (stereo unspecified) | 20.6 µM (active) |
| COc1ccc(C(=O)NC(=S)Nc2ccc(Cl)cn2)cc1OC | inactive |
| O=C(Nc1cc(=O)[nH]c2ncnn12)c1ccccc1Cl | inactive |
| COc1cc2[nH]c(O)c(C=O)c2cc1OC | inactive |
| COc1ccccc1-c1cc2nc(C)c(CCC(=O)O)c(C)n2n1 | inactive |
| COc1ccc(S(=O)(=O)NC(C)C(=O)NCc2ccncc2)cc1Cl (stereo unspecified) | inactive |

| SMILES | Potency |
| --- | --- |
| O=C(Nc1cccc([N+](=O)[O-])c1)Nn1cnnc1 | inactive |
| CC(=O)OC[C@@H]1CN(Cc2ccccc2)C[C@H](n2cnc3c(NCc4ccco4)ncnc32)O1 | inactive |
| O=C(CSc1ncn[nH]1)Nc1ccc(Br)cc1Br | inactive |
| Cc1ccc(NC(=O)COC(=O)C2C3CC4OC(=O)C2C4C3)cc1Cl (stereo unspecified) | inactive |
| Cc1ccc(NC(=O)CSc2nn3c(=O)c(C)nnc3s2)cc1Cl | inactive |
| O=Cc1c(NCCc2cccc(F)c2)c2ccccc2[nH]c1=O | inactive |
| CCOc1ccccc1CNC(=O)C1CCCN(S(=O)(=O)c2ccc3c(ccn3C)c2)C1 (stereo unspecified) | 16.4 µM (active) |
| O=Cc1c(Nc2ccccc2Cl)nc2ccccn2c1=O | inactive |
| CN(CCO)Cc1csc2ccc(Br)cc12 | inactive |
| CC1=Nn2c(nnc2-c2ccccc2)SC1 | inactive |
| CC1CCN(C(=O)Cn2c(=O)n(-c3ccc(Cl)cc3)c(=O)c3c4c(sc32)CCC4)CC1 | inactive |
| O=C(O)[C@@H]1CCCN1c1ncnc2sc3c(c12)CCC3 | inactive |
| CCc1nnc(NC(=O)C2CC(=O)N(c3ccc4c(c3)OCCO4)C2)s1 (stereo unspecified) | 18.4 µM (active) |
| COc1cc(NC(=O)NCC2CCN(Cc3ccc(C)cc3)CC2)cc(OC)c1OC | inactive |
| COC(=O)c1ccc(NC(=O)c2cc(Cl)ccc2OC)cc1 | inactive |
| COc1cccc(/C=N\NC(=O)C2=NNC(=O)C2C)c1O (stereo unspecified) | 23.1 µM (active) |
| COCCn1c(=S)[nH]c2cc(C(=O)NCCc3ccc(OC)c(OC)c3)ccc2c1=O | inactive |
| O=C(O)c1ccccc1Cc1ccc(F)c2ccccc12 | inactive |
